PubChem BioAssay (NCATS)
Results filed as inconclusive are left out. Calls of active or inactive are those of the source. Calls come from the whole dose curve; as a rule, active = well fitted inhibition curve with a large enough effect; inconclusive = small, poorly fitted or top-dose-only effect; inactive = flat fitted curve, though single readings scatter.

Test: qHTS for Inhibitors of Plasmodium falciparum (HB3) proliferation (AID 504318); note: nearly all actives have a fitted effect of over 60% in size;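 for activity change, negative = inhibition: 0% = DMSO vehicle and -100% = artemisinin control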
Details: P. falciparum HB3 in erythrocytes, SYBR Green DNA, 72 h; series mostly up to 7.21 µM; activity change, negative = inhibition: at the top concentration
Text: Plasmodium falciparum is a virulent malarial parasite that kills 1-2 million people worldwide each year. Malaria not only inflicts tremendous suffering and morbidity on the human population, but has dramatically influenced the course of civilization with profound sociological and economic implications (Shah, S. 2010). Transmitted by mosquitoes, the sporozoite form of the parasite enters the blood stream to infect hepatocytes, where they become merozoites that infect red blood cells (erythrocytes). Within erythrocytes, merozoites begin a […] cycle of growth and division, after which the parasite is released to infect new red blood cells. Gametocytes, which form within erythrocytes as well, circulate in the bloodstream and are ingested by the mosquito, thereby completing the life cycle (see CDC website). To profile malarial lines for differential chemical responses and to identify inhibitors of malarial growth, an assay that measures P. falciparum growth and replication within erythrocytes was employed. This assay uses a DNA binding fluorescent dye (SYBR Green) to detect parasite DNA following cell lysis. Because mature erythrocytes lack DNA, only Plasmodium-derived DNA is detected. The P. falciparum line cp250, derived from a malarial isolate from Cambodia, (Mu, J., et al. 2010) was added to the panel of lines, Dd2, HB3, 7G8 and GB4 in this study. Laboratory of Assay Development and Screening Technology [ADST] and NIH Chemical Genomics Center [NCGC] Boston University, Chemistry Department, Center for Chemical Methodology and Library Development [CMLD-BU] NIH National Institute of Allergy and Infectious Diseases [NIAID]
ADST Assay Protocol Summary: The 1536-well SYBR Green viability assay was based on the method of Bennett et al (2004) and described previously in 1536-well format (Yuan J., et al. 2009). For screening 3 ul culture medium was dispensed into 1536 well black clear bottom plates (Aurora Biotechnologies) using a Multidrop Combi (Thermo Fisher Scientific Inc.), 23 nL compounds in DMSO were added by a pin transfer (Cleveland, P.H. and Koutz, P.J, 2005) using a pin tool-based delivery system (Kalypsys), and 5 ul of erythrocytes infected with P. falciparum one of five lines (cp250, Dd2, HB3, 7G8 or GB4, 0.3% parasitemia, 2.5% hematocrit final concentration) were added. The plates were incubated at 37C in a humidified incubator in 5% CO2 for 72 h, and 2 ul lysis buffer (20 mM Tris HCl, 10 mM EDTA, 0.16% saponin, 1.6% triton X, 10X SYBR Green I (supplied as 10,000X final concentration by Invitrogen) was added to each well. The plates were mixed for 25 sec with gentle shaking and incubated overnight at room temperature in the dark. The following morning, fluorescence intensity at 485(14) nm excitation and 535(25) nm emission wavelengths was measured on an EnVision (Perkin Elmer) plate reader. Plate reads were normalized relative to the control inhibitor (0.29 uM artemisinin) and vehicle (DMSO) wells present on each plate and then corrected by an algorithm using vehicle-only control plates at the beginning and end of the compound plate stack. References Shah, S. (2010). The Fever: how malaria has ruled humankind for 500,000 years. New York, Sarah Crichton Books. CDC web site, http://www.cdc.gov/malaria/about/biology/index.html Mu, J., Myers, R.A., Jiang, H., Liu, S., Ricklefs, S., Waisberg, M., Chotivanich, K., Wilairatana, P., Krudsood, S., White, N.J., et Plasmodium falciparum genome-wide scans for positive selection, recombination hot spots and resistance to antimalarial drugs Nature Genetics 2010, 42, pp 268-271 Bennett TN, Paguio, M., Gligorijevic, B., Seudieu, C., Kosar, A. D., Davidson, E., and Roepe, P. D. Novel, rapid, and inexpensive cell-based quantification of antimalarial drug efficacy Antimicrobial Agents Chemother. 2004, 48(5): pp 1807-10 Yuan J, Johnson RL, Huang RL, Wichterman J, Jiang HY, Hayton K, Fidock DA, Wellems TE, Inglese J, Austin CP, Su XZ. […]
Potency is the fitted concentration of half-maximal effect.

SMILES | Potency | activity change, negative = inhibition
C=CCNC(=O)N1C2=NC(C(=O)OC)=C(C(=O)OC)[C@@H]3N(Cc4ccccc4)c4ccccc4[C@]23C[C@H]1C(=O)OC | 3.16 µM (active) | –
CCOC(=O)CN1C(=O)N[C@@H](c2cccc(C(F)(F)F)c2)C(C(C)=O)=C1C | – | -2.2% (inactive)
COC(=O)C1=C(C(=O)OC)[C@@H]2N(Cc3ccccc3)c3ccccc3[C@@]23C[C@@H](C(=O)OC)N(S(=O)(=O)c2ccc(OC)cc2)C3=N1 | 1.9 µM (active) | –
COC(=O)C1=C(C(=O)OC)[C@@H]2N(C)c3ccc(OC)cc3[C@@]23C[C@@H](C(=O)OC)N(C(C)=O)C3=N1 | – | -1.57% (inactive)
CCOC(=O)CN1C(=O)N[C@@H](CCc2ccccc2)C(C(=O)OC)=C1C | – | -4.43% (inactive)
COC(=O)C1=C(C(=O)OC)[C@@H]2N(Cc3ccccc3)c3ccccc3[C@@]23C[C@@H](C(=O)OC)N(C(=O)COCc2ccccc2)C3=N1 | – | -2.98% (inactive)
COC(=O)C1=C(C(=O)OC)[C@@H]2Nc3ccccc3[C@@]23C[C@@H](C(=O)OC)N(S(=O)(=O)c2cccs2)C3=N1 | – | -3.66% (inactive)
CCCCC1=CC2=CC(=O)C(C)(OC(=O)CC)C(=O)C2=CN1CCCN(CC)CC (stereo not given) | – | 4.63% (inactive)
C=CCN1C=C2C(=O)C(C)(OC(=O)CC)C(=O)C=C2C=C1CCCC (stereo not given) | – | -2.07% (inactive)
C=CCN1c2ccccc2[C@]23C[C@@H](C(=O)OC)N(C(=O)COCc4ccccc4)C2=NC(C(=O)OC)=C(C(=O)OC)[C@H]13 | – | 2.64% (inactive)
COC(=O)CCC(=O)OC1(C)C(=O)C=C2C=C(C3CC3)N(c3ccccc3)C=C2C1=O (stereo not given) | – | -1.58% (inactive)
CCCCc1nc2c(c3c1C[C@H](C)OC3)CN(C(=O)NCCc1c[nH]c3ccccc13)CC2 | – | 2.26% (inactive)
COC(=O)C1=C(C(=O)OC)[C@@H]2Nc3ccccc3[C@@]23C[C@@H](C(=O)OC)N(C(=O)c2cc(C)oc2C)C3=N1 | 1.69 µM (active) | –
CCCCc1nc2c(c3c1C[C@H](C)OC3)CN(C(=O)NCCCC(=O)OCC)CC2 | – | -4.83% (inactive)
CCN1C(=O)N[C@@H](c2cccs2)C(C(C)=O)=C1C | – | 0.965% (inactive)
COC(=O)CCC(=O)OC1(C)C(=O)C2=CN(CCCCO)C(c3ccc(OC)cc3)=CC2=C(Br)C1=O (stereo not given) | – | 0.227% (inactive)
CCOC(=O)NN=C1C[C@@H](O)[C@@H](O)[C@@H]2[C@H]3C(=O)N(CC)C(=O)[C@@H]3CC[C@@H]12 | – | 5.09% (inactive)
C=CC1=C2C=C(C3CC3)N(C3CC3)C=C2C(=O)C(C)(OC(=O)c2ccco2)C1=O (stereo not given) | – | 5.04% (inactive)
CCN1C(=O)N[C@@H](c2cccc(C(F)(F)F)c2)C(C(=O)OC)=C1C | – | 4.29% (inactive)
C=CCN1c2ccccc2[C@]23C[C@@H](C(=O)OC)N(S(=O)(=O)c4c(C)noc4C)C2=NC(C(=O)OC)=C(C(=O)OC)[C@H]13 | – | -1.28% (inactive)

SMILES | Potency | activity change, negative = inhibition
COC(=O)N1CCc2cc(OC)c(OC)cc2C1Cc1ccc(OC)cc1 (stereo not given) | – | 2.6% (inactive)
CCOC(=O)CN1C(=O)N[C@@H](c2ccccc2)[C@@H](C(=O)OC)[C@H]1C | – | 0.962% (inactive)
C[C@H]1Cc2c(-c3ccccc3)nc3c(c2CO1)CN(C(=O)c1cc(I)ccc1F)CC3 | – | -8.2% (inactive)
CC(C)(C)OC(=O)NCCCC1=CC2=CC(=O)C(C)(OC(=O)c3cccs3)C(=O)C2=CO1 (stereo not given) | – | -6.26% (inactive)
COC(=O)CC=C[C@@H](C)[C@H](OC)c1cc(F)ccc1Br | – | -5.48% (inactive)
CCOC(=O)CN1C(=O)N[C@@H](CCc2ccccc2)[C@H](C(C)=O)[C@H]1C | – | 2.36% (inactive)
CCCCC1=CC2=CC(=O)C(C)(OC(=O)CC)C(=O)C2=CN1c1ccccc1 (stereo not given) | – | -0.607% (inactive)
COc1ccc2c(c1)O[C@@H](c1cccc(C(F)(F)F)c1)[C@H](OC(=O)N[C@H]1CCCc3ccccc31)C2=O | – | -15.6% (inactive)
CC(C)CN1C=C2C(=O)C(C)(OC(=O)CCc3ccccc3)C(=O)C=C2C=C1c1ccc(C#N)cc1 (stereo not given) | – | -6.37% (inactive)
COC(=O)CCCC1=CC2=CC(=O)C(C)(OC(=O)CCc3ccccc3)C(=O)C2=CO1 (stereo not given) | – | -8.71% (inactive)
COC(=O)C1=C(C(=O)OC)[C@@H]2Nc3ccccc3[C@@]23C[C@@H](C(=O)OC)N(S(=O)(=O)c2c(C)noc2C)C3=N1 | – | -8.41% (inactive)
COC(=O)C1=C(C)N(Cc2ccco2)C(=O)N[C@@H]1c1ccc(Br)cc1 | – | -2.68% (inactive)
CC1(OC(=O)C2CCCC2)C(=O)C=C2C=C(c3ccsc3)N(c3ccccc3)C=C2C1=O (stereo not given) | – | -2.07% (inactive)
CCOC(=O)OC[C@H]1O[C@H](c2ccccc2)C=C[C@H]1OC(=O)OCC | – | 8.24% (inactive)
CCN1C(=O)N(S(=O)(=O)c2ccc(C)cc2)[C@@H](c2ccccc2)C(C(=O)OC)=C1C | – | -9.9% (inactive)
CC1(C)O[C@@H]2[C@@H](O1)C(c1ccccc1)(c1ccccc1)OP(=O)(O)OC2(c1ccccc1)c1ccccc1 | – | 4.61% (inactive)
CCCCC1=CC2=CC(=O)C(C)(OC(=O)CC)C(=O)C2=CN1c1ccncc1 (stereo not given) | – | 2.75% (inactive)
COC(=O)C(C(=O)OC)C1c2ccccc2C=C(C)N1C(=O)OC (stereo not given) | – | -1.85% (inactive)
C=CCN1C=C2C(=O)C(C)(OC(=O)c3cnc4ccccc4n3)C(=O)C=C2C=C1/C=C/COC (stereo not given) | – | -1.37% (inactive)
CCCNC(=O)N1C2=NC(C(=O)OC)=C(C(=O)OC)[C@@H]3Nc4ccccc4[C@]23C[C@H]1C(=O)OC | – | 0.327% (inactive)
